Screening data (PubChem)
Hits are enriched below; roughly 5.9% of the tested compounds scored in any of these assays.
TrxR1 substrate: substrates of rat thioredoxin reductase 1. O89049. purified TrxR1 substrate turnover, NADPH consumption readout. Potency, µM (doses to about 114 µM). 390,000 compounds, 0.01% hits; also: nearly all actives have a fitted effect of over 50% in size
Target sequence (O89049 whole entry, looked up): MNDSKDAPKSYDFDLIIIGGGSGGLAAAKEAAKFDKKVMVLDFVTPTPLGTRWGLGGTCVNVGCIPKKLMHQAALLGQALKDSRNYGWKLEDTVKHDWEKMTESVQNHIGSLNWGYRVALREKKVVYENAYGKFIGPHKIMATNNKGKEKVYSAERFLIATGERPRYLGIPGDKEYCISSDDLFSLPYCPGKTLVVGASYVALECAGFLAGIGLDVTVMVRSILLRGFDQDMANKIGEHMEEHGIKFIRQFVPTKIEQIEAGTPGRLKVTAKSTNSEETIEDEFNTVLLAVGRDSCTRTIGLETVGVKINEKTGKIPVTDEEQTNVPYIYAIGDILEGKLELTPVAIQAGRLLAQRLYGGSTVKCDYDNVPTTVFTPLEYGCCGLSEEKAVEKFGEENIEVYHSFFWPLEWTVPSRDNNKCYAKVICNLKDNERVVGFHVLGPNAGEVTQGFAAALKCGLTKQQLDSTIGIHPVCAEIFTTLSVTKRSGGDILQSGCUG
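Rat TrxR1, dispensed at 90 nM, was prereduced with 400 uM NADPH (final) for 5 min at ~22 deg C, then incubated with compound 15 min before 400 uM selenite. A first-read NADPH fluorescence drop versus no-compound background flagged substrates.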
rTrxR1 inhibitor: rat TrxR1 inhibition | AID 588453 | recombinant rTrxR1, NADPH fluorescence consumption, selenite substrate | Potency, µM (series often up to 114 µM), usual class: inhibitors | 390,000 compounds, 1% hits | O89049; also: nearly all actives have a fitted effect of over 65% in size
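Rat TrxR1 (90 nM in the dispensed reagent) was pre-reduced with 400 uM NADPH for 5 min at room temperature, then incubated with compound for 15 min. After 400 uM selenite was added, NADPH fluorescence (Ex 340/Em 450 nm) was followed for 8 min.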
FBPA coupling cs: coupling enzyme interference in Giardia aldolase counter-screen; coupling enzyme system counterscreen, AmpLite Red fluorescence; activity change, negative = inhibition, % at 58.2 µM, hits read low; 290,000 compounds, 0.67% hits; AID 2472; in the data active = activity change below about -30%
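Fluorescence at 525 nm excitation and 598 nm emission measured inhibition of the coupled detection system without aldolase. Compounds (at 57.5 uM final) were preincubated 10 min at room temperature with coupling enzyme reagent before a 20 min substrate/AmpLite Red step.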
Gal4-VP16 FLuc: Gal4-VP16 reporter inhibition counter-screen; Potency, µM (doses to about 53.6 µM), actives largely listed as inhibitors; Drosophila S2 Gal4-VP16 UAS-luciferase, luminescence, 20 h; 310,000 compounds, 3.5% hits; AID 2546;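 also: Gal4-VP16 expression switched on by copper sulfate through the metallothionein promoter; nearly all actives have a fitted effect of over 50% in size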
RORgamma inh: blocks mouse ROR gamma transcriptional activity; P51450; Drosophila S2 Gal4-RORgamma UAS-luciferase reporter, 20 h; Potency, µM (highest dose often 53.6 µM), actives largely listed as inhibitors; 310,000 compounds, 5.4% hits; AID 2551; also: nearly all actives have a fitted effect of over 60% in size
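Drosophila Schneider cells stably carrying a metallothionein-driven Gal4 DBD–ROR gamma fusion and a UAS-Photinus luciferase reporter were exposed to compound for 1 hr, then induced with copper sulfate (700 uM final) for 20 hr at ambient temperature before luminescence reading.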
GALK inh: galactokinase (human) inhibition. Potency, µM (series often up to 57.5 µM), hits mostly inhibitors. Purified GALK, Kinase-Glo residual ATP luminescence. AID 1868. 270,000 compounds, 0.007% hits
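ATP-depletion format; final 35 uM ATP, 100 uM D-galactose, 5 nM enzyme; pH 8.0 HEPES/Mg2+ buffer; 60 min RT; luminescence read 10 min after detection reagent.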
A number is an active result; . = inactive; ? = inconclusive; / = not tested or not shown; [ ] = dose if it differs, or a comment. Unless noted, calls follow the shape of the dose curve; as a rule, active = well fitted curve in the direction sought with a large enough effect; inconclusive = small, poorly fitted or top-dose-only effect, or another doubt; inactive = no such curve, though single readings can be large; an effect the other way counts as inactive or inconclusive.

SMILES	TrxR1 substrate	rTrxR1 inhibitor	FBPA coupling cs	Gal4-VP16 FLuc	RORgamma inh	GALK inh
CCOc1cc(/C=N/NC(=O)c2cccnc2)ccc1OCc1ccc(C(=O)OC)o1	.	.	.	.	.	.
Cc1oc(-c2ccccc2Cl)nc1CSCC(=O)NC1CC1	.	.	.	.	.	.
COc1ccccc1NC(=S)N=Nc1c(O)[nH]c2ccc(Br)cc12	.	.	.	5.6µM	2µM	.
Fc1ccc(CNC(=S)NC2CCCCC2)cc1	.	.	.	11µM	5µM	.
COc1cccc(NC(=O)CN2C(=O)COc3ccc(C)cc32)c1	.	.	.	.	.	.
Cc1cccc2cc(C#N)c(NCCNS(=O)(=O)c3ccccc3)nc12	.	.	.	.	.	.
CSc1ccc(CNC(=O)C2CCN(c3nc4ccccc4nc3C(F)(F)F)CC2)cc1	.	.	/	/	/	/
CC(c1ccccc1)N(C)C(=O)CN1CCN(S(=O)(=O)c2ccc3c(c2)OCCCO3)CC1 (stereo not given)	.	.	/	/	/	/
Cn1c(SCC(=O)NC2CC2)nnc1-c1cccs1	.	.	/	18µM	?	.
Cc1ccc(N=Nc2ccc(O)c3ncccc23)cc1	.	.	.	/	0.056µM	.
Cc1cccc(NCC(=O)N/N=C\c2ccc[nH]2)c1	.	.	.	?	8.9µM	.
Cn1ccc(=S)c2ccccc21	.	22µM	.	.	.	.
O=C(Nc1ccc2nc(-c3ccco3)c(-c3ccco3)nc2c1)N1CCN(c2ccccn2)CC1	.	1.4µM	-41	.	.	.
COc1ccc(-c2cc3nc4n(c(=O)c3s2)CCCCC4)cc1	.	.	.	.	.	.
COc1ccc(Cc2nnc(Nc3ccc(Cl)cc3)[nH]c2=O)cc1	.	.	.	.	.	/
CCOC(=O)CSc1nc2ccc(N3CCOCC3)cc2c(=O)n1Cc1ccc2c(c1)OCO2	/	/	-31	.	?	.
Cc1cccc(C(=O)O/N=C(\N)c2cccc([N+](=O)[O-])c2)c1	.	.	.	?	?	.
COC(=O)c1sc(NC(=S)NC(=O)c2cccc(C)c2)nc1C	.	?	.	?	4µM	.
O=Cc1c(Cl)nc2ccccn2c1=O	.	18µM	.	.	.	.
CC1CCN(C2=NC(=O)/C(=C/c3ccccc3F)S2)CC1	.	.	.	.	.	.
O=C(CCl)N(CCCNC(=O)C(F)(F)F)c1ccc([N+](=O)[O-])cc1	.	?	.	.	?	.
O=C(/C=C/c1ccco1)Nc1ccccc1N1CCOCC1	.	?	.	?	.	.
O=C(CSc1n[nH]c(-c2ccccn2)n1)Nc1ccc(F)cc1	.	.	.	?	7.9µM	.
CC(C)Oc1cccc(C(=O)NC(=S)Nc2ccc(N3CCN(C)CC3)cc2)c1	.	?	.	?	5.6µM	/
CCOC(=O)c1sc(NC(=O)CSc2nnnn2-c2ccccc2)nc1C	.	.	.	.	.	.
SMILES	TrxR1 substrate	rTrxR1 inhibitor	FBPA coupling cs	Gal4-VP16 FLuc	RORgamma inh	GALK inh
COc1ccccc1Cn1c(=S)[nH]c2ccccc2c1=O	.	.	.	14.1µM	10µM	/
CN(C)CCNc1oc(-c2ccccc2Cl)nc1S(=O)(=O)c1ccccc1	.	.	/	/	/	/
O=C(NCCCN1CCN(CCCNC(=O)c2ccc3c(c2)OCO3)CC1)c1ccc2c(c1)OCO2	.	.	.	.	.	.
CC(NC(=O)CS(=O)(=O)c1ccccc1)c1ccccc1 (stereo not given)	.	.	/	.	.	.
O=C1CCCCCN1Cc1nnc(SCc2nc3ccccc3s2)n1-c1ccccn1	.	.	.	7.1µM	2.5µM	.
Cc1c(Cl)cccc1NC(=O)CNc1cccc(C(F)(F)F)c1	.	.	.	.	.	.
Cc1ccc(NC(=O)COC(=O)CCC(=O)c2cccs2)cc1	.	.	.	.	.	.
c1ccc(C(c2nnnn2C2CCCCC2)N2CCc3ccccc3C2)nc1 (stereo not given)	.	.	-32	.	.[10 µM]	.
c1ccc2[nH]c(NC3=NCCC3)nc2c1	.	.	.	11.2µM	2.82µM	.
Cc1ccc(C(CC(=O)c2ccc(Cl)cc2)C(=O)O)cc1 (stereo not given)	.	.	.	.	.	.
O=C(CSc1ccc(-c2ccco2)nn1)NCc1ccccc1	.	?	.	.	.	.
Cc1ccsc1C(=O)N1CC=C(c2ccccc2)CC1	.	.	/	/	/	/
COc1ccc2nc(NC(=O)c3nc(S(=O)(=O)Cc4ccccc4)ncc3Cl)sc2c1	.	.	/	/	/	/
O=C(CSc1ccccc1)Nc1ccc(S(=O)(=O)Nc2ncccn2)cc1	.	.	.	.	13µM	.
CCOC(=O)C1=C(c2ccccc2)OC(N)=C(C#N)C1c1cccnc1 (stereo not given)	.	.	.	.	.	.
CC(C)c1ccc(NC(=O)c2ccc3c(c2)C(=O)N(Cc2cccnc2)C3=O)cc1	.	.	.	18µM	?	.
Cc1ccc(C)c(-n2c(SCC(=O)NCC3CCCO3)nnc2-c2ccoc2C)c1 (stereo not given)	.	28µM	.	.	.	.
O=C(Nc1ccc(Cl)cc1)Nc1ccccc1Sc1ncc([N+](=O)[O-])s1	.	?	.	?	11.2µM	.
COc1ccccc1N1CCN(C(=O)CCc2nnc3ccc(N4CCCC4)nn23)CC1	.	.	/	.	.	.
CSc1c(-c2ccccn2)c(N)nn1C(=O)C1CC1	.	.	.	.	.	/
C=C(C)CNC(=S)NNC(=O)c1ccco1	.	.	.	5µM	3.5µM	.
Cc1ccccc1C(=O)NC1(C(F)(F)F)C(=O)Nc2c1c(=O)[nH]c(=O)n2CCc1ccccc1 (stereo not given)	.	.	/	/	/	/
COc1ccccc1NC(=O)CCCn1c(=S)[nH]c2ccccc2c1=O	.	.	.	?	10µM	.
OC(CNc1ncnc2sccc12)c1ccccc1 (stereo not given)	.	.	.	6.3µM	?	.
COc1ccc(N2C(=O)CC(N3CCC(O)(c4cccc(C(F)(F)F)c4)CC3)C2=O)cc1 (stereo not given)	.	.	.	?	2.5µM	.
CCCC[C@@H]1C[C@H]1[C@@H](NC(=O)c1ccco1)c1ccc(C(=O)OC)cc1	.	.	/	/	/	/
